According to the supplement of paper PMC12067926:
Unmarked numbers belong to inactive results.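 How the source made its calls: active = growth AUC significantly below the DMSO wells by Dunnett test; inactive = the rest.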

How the values were obtained:
Assay in all cases: relative growth (AUC of 72 h growth curve relative to DMSO control, dAUC) (ratio); higher = more growth (less inhibition), active = hit call of the paper
Settings in all cases: 20 µM
Community 7 = test system: Community 7
Method in brief: (§1)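 Growth was followed as A600, read hourly for 72 h on a plate reader after brief shaking. Isolates from Icelandic stream sediments and Silwood Park soil, and whole sediment communities, were first grown to carrying capacity in Luria–Bertani medium and then diluted 1:100 into 96-well plates with each chemical at 20 µM (1% DMSO). Relative growth (dAUC) is the spline-integrated area under the curve scaled to the mean of the DMSO controls, and the values are averages of three biological replicates.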

Community 8 = test system: Community 8
Method in brief: as §1

Community 9 = test system: Community 9
Method in brief: as §1

[1] = test system: Flavobacterium 1 (Flavobacterium glaciei)
Method in brief: as §1

[2] = test system: Flavobacterium 2 (Flavobacterium succinicans)
Method in brief: as §1

[3] = test system: Hymenobacter 1 (Hymenobacter glaciei)
Method in brief: as §1

[4] = test system: Microbacterium 1 (Microbacterium arborescens)
Method in brief: as §1

[5] = test system: Neobacillus 1 (Neobacillus soli)
Method in brief: as §1

[6] = test system: Oryzobacter 1 (Oryzobacter terrae)
Method in brief: as §1

[7] = test system: Paenibacillus 1 (Paenibacillus castaneae)
Method in brief: as §1

[8] = test system: Prolinoborus 1 (Prolinoborus fasciculus)
Method in brief: as §1

[9] = test system: Pseudomonas 1 (Pseudomonas baetica)
Method in brief: as §1

[10] = test system: Pseudomonas 2 (Pseudomonas vancouverensis)
Method in brief: as §1

[11] = test system: Pseudomonas 3 (Pseudomonas mandelii)
Method in brief: as §1

[12] = test system: Pseudomonas 4 (Pseudomonas peli)
Method in brief: as §1

[13] = test system: Pseudomonas 5 (Pseudomonas baetica)
Method in brief: as §1

[14] = test system: Pseudomonas 6 (Pseudomonas sp.)
Method in brief: as §1

[15] = test system: Rhizobium 1 (Rhizobium herbae)
Method in brief: as §1

[16] = test system: Serratia 1 (Serratia sp. 2015-2462-01)
Method in brief: as §1

[17] = test system: Sphingomonas 2 (Sphingomonas sp.)
Method in brief: as §1

Row | SMILES | relative growth (Community 7) | relative growth (Community 8) | relative growth (Community 9) | relative growth [1] | relative growth [2] | relative growth [3] | relative growth [4] | relative growth [5] | relative growth [6] | relative growth [7] | relative growth [8] | relative growth [9] | relative growth [10] | relative growth [11] | relative growth [12] | relative growth [13] | relative growth [14] | relative growth [15] | relative growth [16] | relative growth [17]
1 | CCSC(C)CC1CC(=O)C(/C(CC)=N/OC/C=C/Cl)=C(O)C1 (mixture of isomers) | 1.02 | 1 | 1.12 | 1 | 0.981 | 0.951 | 1.03 | 1.05 | 1.03 | 0.995 | 0.983 | 1.07 | 0.999 | 1.02 | 1.01 | 1.05 | 1.14 | 0.924 | 0.973 | 1.18
2 | N#Cc1sc2c(=O)c3ccccc3c(=O)c=2sc1C#N | 1.06 | 1.06 | 1.09 | 0.359 (active) | 1.05 | 0.709 | 0.965 | 1 | 0.898 | 0.928 | 1.03 | 0.913 | 0.929 | 0.887 (active) | 1.07 | 0.962 | 0.885 | 1 | 0.862 | 1.01
3 | Fc1ccc([C@]2(Cn3cncn3)O[C@H]2c2ccccc2Cl)cc1 (racemic) | 1.15 | 1.04 | 0.984 | 0.944 | 0.938 | 0.943 | 1.01 | 0.963 | 1.13 | 0.92 | 0.982 | 0.942 | 0.973 | 1.04 | 0.967 | 0.992 | 1.07 | 1.08 | 0.972 | 1.01
4 | CCc1nn(C)c(C(=O)NCc2ccc(Oc3ccc(C)cc3)cc2)c1Cl | 1.02 | 1.03 | 0.885 | 1 | 1.04 | 0.992 | 1.02 | 1.05 | 0.988 | 1 | 0.978 | 1.08 | 1.02 | 1.01 | 0.987 | 1.01 | 1.05 | 0.941 | 1.07 | 1.04
5 | O=C1c2ccccc2C(=O)N1SC(Cl)(Cl)Cl | 0.943 | 0.913 | 1.01 | 1.05 | 0.983 | 1.11 | 1.02 | 1.07 | 0.988 | 1.02 | 1.04 | 1.05 | 0.992 | 1.01 | 1.01 | 1.06 | 1.16 | 1.01 | 0.947 | 0.999
6 | CC1=NNC(=O)N(/N=C/c2cccnc2)C1 | 0.897 | 0.918 | 1.2 | 1.04 | 1.05 | 1.12 | 1 | 1.16 | 1.01 | 1.06 | 1.05 | 0.636 | 1.03 | 0.986 | 0.986 | 0.971 | 0.931 | 1.03 | 0.937 | 1.03
7 | CN/C(=N/CC1CCOC1)N[N+](=O)[O-] (stereo not given) | 1.01 | 1.03 | 1.04 | 1.04 | 1.02 | 1.06 | 1.02 | 0.994 | 0.957 | 1.01 | 0.955 | 0.963 | 0.983 | 1.03 | 1.03 | 0.992 | 1.06 | 0.912 | 1.01 | 1.14
